Source: PubChem BioAssay (Tox21)
Records with an inconclusive call do not appear. Calls of active or inactive are those of the source. The call rests on the fitted dose curve; in most records, active means well fitted curve in the direction sought with a large enough effect in the repeat runs; inconclusive means weak or mixed curves; inactive means no such curve, though single readings can be large; an effect the other way counts as inactive or inconclusive.

Key:
[1] = A CellTox Green Cytotoxicity Assay to monitor cytotoxicity in HEK293 cells - 40 hour (AID 1224871); further: nearly all actives have a fitted effect of over 45% in size
In short: (§1)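 Homogeneous no-lysis format: HEK293 cell suspension mixed with CellTox Green reagent, seeded, incubated 5 h at 37 C/5% CO2, then dosed by pintool with compound in DMSO.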

[2] = qHTS RealTime-Glo MT Cell Viability Assay in HEK293 cells - 16 hour (AID 1224872); further: top concentration of the series differs between compounds; nearly all actives have a fitted effect of over 50% in size
In short: (§2)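 Assay medium contained NanoLuc luciferase plus cell-permeant prosubstrate, added with HEK293 cells at 600 cells/well. After 5 h at 37 C/5% CO2 compounds were added; plates stayed at 37 C for 40 h with serial luminescence reads.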

[3] = qHTS RealTime-Glo MT Cell Viability Assay in HepG2 cells - 8 hour (AID 1224873); further: nearly all actives have a fitted effect of over 55% in size
In short: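 HepG2 cells (600/well) mixed with RealTime-Glo MT reagent, settled 5 h at 37 C/5% CO2 before compound addition. Nonlytic NanoLuc luminescence from viable-cell prosubstrate reduction read repeatedly during 40 h treatment at 37 C.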

[4] = A CellTox Green Cytotoxicity Assay to monitor cytotoxicity in HEK293 cells - 24 hour (AID 1224875); further: series mostly up to about 77 µM; nearly all actives have a fitted effect of over 45% in size
In short: as §1

[5] = A CellTox Green Cytotoxicity Assay to monitor cytotoxicity in HepG2 cells - 16 hour (AID 1224876); further: nearly all actives have a fitted effect of over 45% in size
In short: (§3)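 Fluorescent DNA-binding dye, 600 HepG2 cells/well, 5 h preincubation then compound in DMSO; same plates read at 0–40 h, 37 C.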

[6] = qHTS RealTime-Glo MT Cell Viability Assay in HepG2 cells - 32 hour (AID 1224877); further: nearly all actives have a fitted effect of over 55% in size
In short: (§4)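 qHTS, HepG2, 600 cells/well, RealTime-Glo (NanoLuc + prosubstrate) added with cells; 5 h preincubation; DMSO compound addition; 37 C; luminescence at 0/8/16/24/32/40 h.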

[7] = A CellTox Green Cytotoxicity Assay to monitor cytotoxicity in HepG2 cells - 24 hour (AID 1224878); further: nearly all actives have a fitted effect of over 45% in size
In short: as §3

[8] = qHTS RealTime-Glo MT Cell Viability Assay in HEK293 cells - 0 hour (AID 1224880)
In short: (§5)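 Measured as luminescence from the same continuously cultured HEK293 wells at successive time points (0, 8, 16, 24, 32, 40 h) after compound addition. Reagent present from seeding; dosing at 5 h; incubation 37 C.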

[9] = A CellTox Green Cytotoxicity Assay to monitor cytotoxicity in HEK293 cells - 32 hour (AID 1224881); further: nearly all actives have a fitted effect of over 40% in size
In short: as §1

[10] = A CellTox Green Cytotoxicity Assay to monitor cytotoxicity in HepG2 cells - 0 hour (AID 1224882); further: nearly all actives have a fitted effect of over 35% in size
In short: as §3

[11] = A CellTox Green Cytotoxicity Assay to monitor cytotoxicity in HEK293 cells - 8 hour (AID 1224884); further: nearly all actives have a fitted effect of over 35% in size
In short: as §1

[12] = qHTS RealTime-Glo MT Cell Viability Assay in HepG2 cells - 16 hour (AID 1224885); further: nearly all actives have a fitted effect of over 50% in size
In short: as §4

[13] = qHTS RealTime-Glo MT Cell Viability Assay in HEK293 cells - 24 hour (AID 1224886); further: top concentration of the series differs between compounds; nearly all actives have a fitted effect of over 50% in size
In short: as §2

[14] = qHTS RealTime-Glo MT Cell Viability Assay in HEK293 cells - 8 hour (AID 1224887); further: top concentration of the series differs between compounds; nearly all actives have a fitted effect of over 50% in size
In short: as §5

[15] = A CellTox Green Cytotoxicity Assay to monitor cytotoxicity in HEK293 cells - 16 hour (AID 1224888); further: nearly all actives have a fitted effect of over 35% in size
In short: as §1

[16] = qHTS RealTime-Glo MT Cell Viability Assay in HepG2 cells - 0 hour (AID 1224889); further: nearly all actives have a fitted effect of over 50% in size
In short: as §4

[17] = A CellTox Green Cytotoxicity Assay to monitor cytotoxicity in HepG2 cells - 8 hour (AID 1224890); further: nearly all actives have a fitted effect of over 45% in size
In short: as §3

[18] = qHTS RealTime-Glo MT Cell Viability Assay in HEK293 cells - 40 hour (AID 1224874); conditions: RealTime-Glo luminescence; max response: active compounds read low; further: nearly all actives have a fitted effect of over 50% in size
In short: as §5

[19] = A CellTox Green Cytotoxicity Assay to monitor cytotoxicity in HepG2 cells - 40 hour (AID 1224879); further: nearly all actives have a fitted effect of over 40% in size
In short: as §3

[20] = A CellTox Green Cytotoxicity Assay to monitor cytotoxicity in HepG2 cells - 32 hour (AID 1224883); further: nearly all actives have a fitted effect of over 50% in size
In short: as §3
On the % scale 0 is the no-effect control and ±100 the full control effect.

CC(Oc1ccc(Oc2ncc(C(F)(F)F)cc2Cl)cc1)C(=O)O (stereo not drawn)
inactive: Potency [1] | Potency [2] | Potency [3] | Potency [4] | Potency [5] | Potency [6] | Potency [7] | outcome [8] | Potency [9] | outcome [10] | Potency [11] | Potency [12] | Potency [13] | Potency [14] | Potency [15] | Potency [16] | Potency [17]

CCC(C)n1c(=O)[nH]c(C)c(Br)c1=O (stereo not drawn)
inactive: Potency [1] | Potency [2] | Potency [3] | max response [18] 0.435% | Potency [5] | Potency [6] | Potency [7] | Potency [19] | outcome [8] | Potency [9] | outcome [10] | Potency [20] | Potency [11] | Potency [13] | Potency [14] | Potency [15] | Potency [16] | Potency [17]

COP(=S)(OC)Oc1c(Cl)cc(C)cc1Cl
inactive: Potency [1] | Potency [2] | Potency [3] | max response [18] 0.348% | Potency [5] | Potency [6] | Potency [7] | Potency [19] | outcome [8] | Potency [9] | outcome [10] | Potency [12] | Potency [13] | Potency [15] | Potency [16] | Potency [17]

Nc1n[nH]c(N)n1
inactive: Potency [1] | Potency [2] | Potency [3] | Potency [4] | Potency [5] | Potency [6] | Potency [7] | Potency [19] | outcome [8] | Potency [9] | outcome [10] | Potency [20] | Potency [11] | Potency [12] | Potency [14] | Potency [15] | Potency [16] | Potency [17]

OCCSCSCCO
inactive: Potency [1] | Potency [2] | Potency [3] | max response [18] 10.4% | Potency [5] | Potency [6] | Potency [7] | Potency [19] | outcome [8] | Potency [9] | outcome [10] | Potency [20] | Potency [11] | Potency [12] | Potency [13] | Potency [15] | Potency [17]

C(CCOCC1CO1)COCC1CO1 (stereo not drawn)
inactive: Potency [1] | Potency [2] | Potency [3] | Potency [4] | Potency [5] | Potency [6] | Potency [7] | Potency [19] | outcome [8] | Potency [9] | outcome [10] | Potency [20] | Potency [11] | Potency [13] | Potency [14] | Potency [15] | Potency [16] | Potency [17]

O=c1oc2ccccc2c(O)c1C1CCCc2ccccc21 (stereo not drawn)
inactive: Potency [1] | Potency [2] | Potency [3] | max response [18] 14.6% | Potency [5] | Potency [6] | Potency [7] | Potency [19] | outcome [8] | Potency [9] | outcome [10] | Potency [20] | Potency [11] | Potency [12] | Potency [13] | Potency [15] | Potency [16] | Potency [17]

CC(N)=S
inactive: Potency [1] | Potency [2] | Potency [3] | max response [18] 1.38% | Potency [5] | Potency [6] | Potency [7] | Potency [19] | outcome [8] | Potency [9] | outcome [10] | Potency [11] | Potency [12] | Potency [13] | Potency [15] | Potency [16] | Potency [17]

COc1cc2c(cc1OC)[C@@]13CCN4CC5=CCO[C@H]6CC(=O)N2[C@H]1[C@H]6[C@H]5C[C@H]43
inactive: Potency [1] | Potency [2] | Potency [3] | Potency [5] | Potency [6] | Potency [7] | Potency [19] | outcome [8] | Potency [9] | outcome [10] | Potency [20] | Potency [11] | Potency [13] | Potency [14] | Potency [15] | Potency [16] | Potency [17]

CCCCP(CCCC)CCCC
inactive: Potency [1] | Potency [2] | Potency [3] | max response [18] -4.34% | Potency [5] | Potency [6] | Potency [7] | Potency [19] | outcome [8] | Potency [9] | outcome [10] | Potency [20] | Potency [12] | Potency [13] | Potency [14] | Potency [15] | Potency [16] | Potency [17]

CC(C)(C)C(=O)C(Oc1ccc(Cl)cc1)n1cncn1 (stereo not drawn)
inactive: Potency [1] | Potency [2] | Potency [3] | Potency [4] | Potency [5] | Potency [6] | Potency [7] | Potency [19] | outcome [8] | Potency [9] | outcome [10] | Potency [20] | Potency [11] | Potency [12] | Potency [14] | Potency [15] | Potency [16] | Potency [17]

C[C@@H]1CN(C2CCC(C#N)(c3ccc(F)cc3)CC2)CC[C@]1(C(=O)O)c1ccccc1 (stereo partly drawn)
inactive: Potency [1] | Potency [2] | Potency [3] | max response [18] 2.36% | Potency [5] | Potency [6] | Potency [7] | Potency [19] | outcome [8] | Potency [9] | outcome [10] | Potency [20] | Potency [11] | Potency [12] | Potency [13] | Potency [14] | Potency [15] | Potency [17]

COCC(=O)N(c1c(C)cccc1C)N1CCOC1=O
inactive: Potency [1] | Potency [2] | Potency [3] | max response [18] 0.893% | Potency [5] | Potency [6] | Potency [7] | Potency [19] | outcome [8] | Potency [9] | outcome [10] | Potency [20] | Potency [12] | Potency [13] | Potency [14] | Potency [15] | Potency [16] | Potency [17]

O=[N+]([O-])c1ccc2c3c(cccc13)CC2
inactive: Potency [1] | Potency [2] | Potency [3] | max response [18] 1.98% | Potency [5] | Potency [6] | Potency [7] | Potency [19] | outcome [8] | Potency [9] | outcome [10] | Potency [20] | Potency [11] | Potency [12] | Potency [13] | Potency [14] | Potency [15] | Potency [17]

Nc1cnn(-c2ccccc2)c(=O)c1Cl
inactive: Potency [1] | Potency [2] | Potency [3] | max response [18] 20.5% | Potency [5] | Potency [6] | Potency [7] | Potency [19] | outcome [8] | Potency [9] | outcome [10] | Potency [20] | Potency [11] | Potency [12] | Potency [13] | Potency [15] | Potency [17]
